# Experimental data published in PubChem BioAssay AID651820 (National Center for Advancing Translational Sciences (NCATS), 2012).
# Among all 340,000 compounds or so, about 12,000 (3.5%) were called active. Not shown: some 18% with an inconclusive outcome. What follows is part of a selection rich in actives, with near analogues and random picks from the rest. Unmarked numbers belong to inactive results. Calls come from the whole dose curve; as a rule, active = well fitted inhibition curve with a large enough effect; inconclusive = small, poorly fitted or top-dose-only effect, or another doubt; inactive = no such curve, though single readings can be large or run the other way.
# Assay: qHTS Assay for Inhibitors of Hepatitis C Virus (HCV)
# Settings: Huh7.5.1 HCVcc-Cre infection, luciferase reporter, 44 h; series mostly up to 41.8 µM; activity change, negative = inhibition: at the top concentration
# Outline: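 HCVcc-Cre virus at an moi near 0.5 was added right after compound to cells cultured 4 h from seeding (1,000 cells/well). Luciferase activity was determined 44 h later, 15 min after substrate addition at RT.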
# % is set by controls: 0 for no effect and ±100 for the full control effect; potency is the fitted concentration of half-maximal effect.
Structure (SMILES),"activity change, negative = inhibition [%]",Potency
CN(C)S(=O)(=O)c1ccc(N2CCCC2)c(C(=O)Nc2ccc(Br)cc2F)c1,-2.12,
Nc1ccc2[nH]c(=S)sc2c1,12.9,
CC(C)CN1CC(C)C(=O)N(c2ccccc2)C1=S (stereo unspecified),2.15,
N#CCSc1nc2ccc(N3CCOCC3)cc2c(=O)n1CCc1ccccc1,,10 µM (active)
O=C(NCc1ccc(Cl)cc1)C(=O)NCC1CCCN1S(=O)(=O)c1cccs1 (stereo unspecified),-4.44,
COc1ccc(OCC(=O)Nc2ccc(NC(=O)c3ccco3)c(C)c2)cc1,9.3,
Cc1ccc(S(=O)(=O)N2CCC(C(=O)OCC(=O)N(C)c3ccccc3)CC2)cc1C,-3.89,
Cc1ccc(C(=O)O)c(NC=O)c1OCc1ccccc1,14.3,
CN(C)C(=O)COC(=O)c1cccc(S(=O)(=O)N2CC3(C)CC2CC(C)(C)C3)c1 (stereo unspecified),6.74,
Cn1c2ccccc2c(=O)c2c(=O)n(Cc3ccco3)c(COc3ccccc3)nc21,-7.18,
N=c1c2c(-c3ccccc3)c(-c3ccccc3)oc2ncn1Cc1ccco1,,6.31 µM (active)
CCN1CCN(CCNC(=O)c2ccc(/C=C3/Sc4ccccc4N(Cc4cccc(C)c4)C3=O)cc2)CC1,,8.91 µM (active)
O=C(N/N=C/c1ccccn1)c1cccnc1,9.35,
COc1cc(C(=O)NCc2nnc(SCC(=O)c3ccc(Cl)cc3)o2)cc(OC)c1OC,-20.9,
CCn1c(SCC(=O)NCC2CCCO2)nc2cc(S(=O)(=O)N3CCCCC3)ccc21 (stereo unspecified),-16.5,
O=C(Nc1ccc(N2C(=O)c3cccc4cccc(c34)C2=O)cc1)c1ccc(N2CCCCC2)c([N+](=O)[O-])c1,1.73,
CCOc1ccc(C(=O)NC2CCN(C(=O)Nc3ccccc3OC)CC2)cc1,0.244,
COc1cc(NC(=O)C2=CC(c3ccco3)=NS(=O)(=O)N2C)cc(OC)c1OC,4.73,
Cc1nn(CC(=O)N2CCCCC2)c(=O)c2nn(-c3ccccc3)c(C)c12,9.96,
O=C(NC1=CC(=O)c2ccccc2C1=O)c1ccccc1,,6.31 µM (active)
CC[C@]1(C(=O)OC)[C@H]2C(=O)N(C)C(=O)[C@H]2[C@H]2CN(C)C(=NCc3ccccc3)N21,3.22,
COc1cc(OC)cc(-c2c(C#Cc3ccsc3)c3cc(-c4ccc(SC)cc4)ccc3n2C)c1,-10.3,
O=C(O)CCc1cccnc1,,0.891 µM (active)
CN1C(=O)[C@H]2[C@@H](/C=C/c3ccccc3)N3C(=O)CN(Cc4ccc(-c5ccccc5)cc4)C(=O)[C@@]3(C)[C@H]2C1=O,1.62,
COc1ccc(C(=O)NC2=NCCS2)c(OC)c1,-19.4,
COc1ccccc1OCCNC(=O)c1cc([N+](=O)[O-])cc([N+](=O)[O-])c1,10.3,

Structure (SMILES),"activity change, negative = inhibition [%]",Potency
CC(=NNC(=O)c1ccc2nc[nH]c2c1)c1ccc(Br)cc1,-2.36,
CCOc1ccc(N2C(=O)CSC2=NC#N)cc1,10.2,
O=C(OCCN1C(=O)c2ccccc2C1=O)[C@@H]1CC(O)CN1S(=O)(=O)c1ccccc1[N+](=O)[O-] (stereo partly specified),-3.9,
Cc1c(Cc2ccccc2)c(=O)oc2cc(OCC(N)=O)ccc12,-5.76,
O=C1CCC/C=C/C[C@@H](CC(=O)N(CCO)Cc2ccccc2)C(=O)NC[C@H](c2ccccc2)O1,15,
CC(C)Oc1ccc(C(=O)NCC(=O)Nc2ccc3c(c2)CCC3)cc1,17.9,
O=C(NC1CCCC1)C1CCN(C(=O)Nc2cccc(Cl)c2)CC1,-10.4,
CS(=O)(=O)c1ccc(C(=O)OCC(=O)NNC(=O)COc2ccc(Cl)cc2)cc1,11.5,
O=C(c1ccccc1)c1ccc(OCC(O)CN2CCCC2)cc1 (stereo unspecified),2.19,
CCOC(=O)C1=C(C)N(C[C@@H]2CC[C@@H](Cc3ccc(-c4ccccc4)cc3)O2)C(=O)NC1c1ccc([N+](=O)[O-])cc1 (stereo partly specified),,11.2 µM (active)
COc1ccc(-n2c(C)nc3c(cnn3-c3ccccc3)c2=O)cc1,,11.2 µM (active)
CCN(CC(=O)Nc1cc(Cl)ccc1C)C(=O)CSCc1ccccc1,5.2,
Cc1ccc(C)c(N2CCN(C(=O)CCCCCn3c(=S)[nH]c4ccc(N5CCOCC5)cc4c3=O)CC2)c1,,2.82 µM (active)
COC(=O)Cc1ccc(Oc2ncc(C(F)(F)F)cc2Cl)cc1,-12.6,
Cc1cc(C)c(CN2CCN(C(=O)Cn3ccc(NC(=O)OCc4ccccc4)nc3=O)CC2)c(C)c1,,4.47 µM (active)
COc1cccc(CC(=O)Nc2ccc(-c3csc(C)n3)cc2)c1,-22.6,
CCOc1ccccc1Nc1nnc(SCC(=O)NCC2CCCO2)s1 (stereo unspecified),-2.14,
CCCCN(CC)C(=O)c1ccc2c(c1)OCO2,7.22,
COC(=O)C1=C(C)N(Cc2ccccc2)C(=NCCCOC(C)C)N[C@H]1c1ccccc1,-16.6,
O=C(CCN1CCN(C/C=C/c2ccccc2)CC1)Nc1ccccc1Cl,-5.92,
O=C1COc2ccc(C(=O)COC(=O)CCOc3ccccc3)cc2N1,35.1,
CC1Sc2ccc(C(=O)NCc3ccccc3Cl)cc2NC1=O (stereo unspecified),14.3,
Cc1cccc2sc(N(CCCN(C)C)C(=O)CCS(=O)(=O)c3ccccc3)nc12,7.99,
Cc1nc(/N=C(\N)NC(=O)NC2CCCCC2)nc2ccccc12,,11.2 µM (active)
CCCCNC(=O)Cn1nc(C)c(S(=O)(=O)N2CCOCC2)c1C,0.679,
